# Laboratory results reported in ChEMBL document CHEMBL3988442, “University of Dundee, Small-Polar-MMV Screening Library” (2021).
# About 13,000 (27%) of roughly 48,000 compounds showed an effect of 50% or more. The list shows a part of the results.
# Test system: Wolbachia pipientis
# Assay: Anti-Wolbachia Cell-Based Screen
# Format: functional
# Set-up: scale not given: in the data most compounds retested in dose-response had high values
# Details: 5 µM
row,SMILES,Percent Effect
1,Cc1noc(C)c1CCc1nc(C2CCOC2)no1 (stereo unspecified),100.6%
2,CN(C)CCN1CCOCC2(CCCN(C(=O)Cc3ccccc3)C2)C1.O=C(O)C(F)(F)F.O=C(O)C(F)(F)F (stereo unspecified),-11.48%
3,COc1ccccc1N1CCN(C(=O)CSC(C)C)C(C)C1 (stereo unspecified),-5.211%
4,Cc1cc(N(C)C)cc(C2CCN(S(=O)(=O)c3cccs3)C2)n1 (stereo unspecified),93.47%
5,O=C(NCC1Cn2nnc(-c3ccsc3)c2CO1)N1CCCC1 (stereo unspecified),-5.299%
6,CCCC(=O)NCC(=O)Nc1cc(F)ccc1SCC(F)F,9.844%
7,Cc1cc(C)n(CC2CN(Cc3nnsc3Cl)CCO2)n1 (stereo unspecified),2.291%
8,CCC(C)CN1CCC(n2cc(C3CCCCC3)nn2)CC1 (stereo unspecified),-12.86%
9,CCCc1cc(C(=O)N(Cc2cccnc2)C[C@@H]2CCC(=O)N2)no1,-10.16%
10,Cc1nc(CN2CCCN(C(=O)COCC3CC3)CC2)cs1,18.11%
11,Cc1nc(NCc2cccc(F)c2)cc(C2CCNCC2)n1.Cl,92.9%
12,CNc1cc(C)nc(C2CN(Cc3cc[nH]n3)CCO2)c1 (stereo unspecified),-11.69%
13,Cc1cc(C)n(CCN2CCN(C(=O)c3ccccc3Br)CC2)n1,0.6022%
14,Cc1nc(C)c2c(n1)CCN(C(=O)C1(C#N)CC1)CC2,-4.604%
15,O=C(Nc1cc(C(F)(F)F)c[nH]c1=O)N1CCOCC1,95.88%
16,CN(C(=O)c1cccnc1)C1CCCN(CCc2ccccc2)C1 (stereo unspecified),-6.072%
17,C[C@@H]1CN(S(=O)(=O)N2CCCCCC2)C[C@@]1(O)C1CCC1,19.36%
18,Cc1ccsc1CNc1ccccc1C(=O)N1CCNC(=O)C1,4.147%
19,CNC(=O)c1cccc(CCNc2ccccn2)c1,-20.45%
20,CN(C)Cc1nnc(C2CCN(c3nccc(N)n3)CC2)n1C1CC1,9.294%
21,CNC(=O)[C@@H]1C[C@@H](N)CN1C(=O)CCSCc1ccc(F)cc1,-13.45%
22,COC(=O)CC1CN(Cc2ccn(-c3ccc(F)cc3)n2)CCO1 (stereo unspecified),-16.13%

row,SMILES,Percent Effect
1,O=C(O)C(F)(F)F.O=C(O)C(F)(F)F.O=C(c1ccncc1F)N1Cc2nc(CN3CCCCC3)oc2C1,-18.26%
2,CCCn1cc(C(=O)N2CCCC(c3nccn3CCOC)C2)c(C)n1 (stereo unspecified),0.1706%
3,Cn1cc(CN2CC[C@H]3O[C@@H](COCc4cccnc4)CC[C@H]32)cn1.O=C(O)C(F)(F)F.O=C(O)C(F)(F)F,-19.84%
4,CCN(Cc1cc(Cl)ccc1OC)Cc1cc(C)nn1C,-10.03%
5,O=C(CCc1ccncc1)NCCOc1ncc(Cl)cc1Cl,-8.284%
6,c1ccc2c(c1)CC(N1CCCC(NCc3ccc4nonc4c3)C1)C2 (stereo unspecified),0.08784%
7,O=C(O)C(F)(F)F.O=S(=O)(C1CC1)N1CCc2ncnc(N3CCCC3)c2CC1,105.6%
8,COc1ccc(NC(=O)c2ccc(-n3ncc(C#N)c3N)cc2)cn1,-17.39%
9,Cc1nc(C)n(Cc2cccc(NC(=O)N(C)CCC(C)O)c2)n1 (stereo unspecified),-6.821%
10,CCCc1noc(CN(C)C(=O)C2COc3ccccc3C2)n1 (stereo unspecified),-0.2082%
11,OCCNc1nccc(-c2c[nH]nc2-c2cccnc2)n1,121.3%
12,Cc1nc(CN2C(=O)COC3(CCN(Cc4ccsc4)CC3)C2C)cs1.O=C(O)C(F)(F)F (stereo unspecified),114.5%
13,Cc1nccn1CCN(C)C(=O)c1cn(-c2ccccc2)nn1,107.7%
14,Cc1c(-c2n[nH]c3c2CN(CC2CCOC2)CC3)cccc1C(F)(F)F (stereo unspecified),-2.371%
15,O=C(CC1CC1)NC[C@]12COC[C@H]1CN(c1ncc(F)cn1)C2.O=C(O)C(F)(F)F,-10.91%
16,CN(C)C[C@@H]1CCC[C@@H]2CN(c3ncccn3)C[C@@H]21.O=C(O)C(F)(F)F,2.797%
17,COc1ccc(CC(=O)NCCn2nc3ccccn3c2=O)cc1,7.031%
18,O=C1NC2(CCN(Cc3cccnc3)CC2)CC1c1ccncc1 (stereo unspecified),-17.77%
19,COc1cccc(C(=O)N2CCN(C(=O)CCCn3ccnc3)CC2)c1,-1.45%
20,COc1ccc(C(=O)N2CCCC(NC(=O)C(C)C)C2)c(O)c1 (stereo unspecified),103.8%
21,COc1cc(/C=C/c2ncc(C(=O)O)s2)cc(Cl)c1O,10.97%
22,Cc1nn(C)c(C)c1CCC(=O)N1CC(c2cccnc2)C1,23.02%

row,SMILES,Percent Effect
1,O=C(CNC(Cn1cccn1)c1ccccc1)Nc1cnccn1 (stereo unspecified),104.7%
2,O=C(O)C(F)(F)F.O=C(O)C(F)(F)F.O=C(c1ccsc1)N1CCOC2(CCN(Cc3cccnc3)CC2)C1,-15.45%
3,CCc1noc(C)c1C(=O)N1CCCN(Cc2cscn2)CC1,149%
4,Cc1nc(C)n(CC2CCCN(CCC(=O)NC3CCCC3)C2)n1 (stereo unspecified),114.2%
5,COc1ccccc1OCCNC(=O)NCC(C)C,-1.191%
6,Cl.O=C1NCCCCC1NCc1csc(-c2ccccn2)n1 (stereo unspecified),-2.48%
7,CNC(=O)[C@@H]1C[C@@H](n2cc(-c3ccc(CN4CC=CC4)cc3)nn2)CN1,109.8%
8,Cc1cc(C(=O)N2CCc3nnc(N)cc3C2)c(C)n1-c1cccnc1,-7.22%
9,O=C(N[C@@H]1CN(Cc2ccsc2)[C@@H]2CCCO[C@@H]21)C1CC1,-8.929%
10,COCC1CN(Cc2ccc(OC)cc2)S(=O)(=O)c2cnccc2O1 (stereo unspecified),99.8%
11,N#Cc1ccc(F)c(CN2CCCC2Cn2cccn2)c1 (stereo unspecified),-3.171%
12,COc1cccc(C(C)N2CCN(S(=O)(=O)c3ccccc3)CC2)c1 (stereo unspecified),-3.731%
13,Cc1cc(C)nc(N2CCN(C(=O)c3cc(Cl)c[nH]3)CC2)n1,-2.597%
14,CN(C)CC1(O)CCCN(C(=O)c2ccccc2-n2cccn2)C1 (stereo unspecified),-10.31%
15,Cc1ncccc1OC1(C(=O)NCc2noc(C(C)C)n2)CCNCC1,-7.244%
16,CC1CCN(S(=O)(=O)N2CCn3cccc3C2C)CC1 (stereo unspecified),-8.051%
17,COc1ccc(Cl)cc1CS(=O)(=O)Cc1nc(C)no1,9.011%
18,COc1cc(CN2CC[C@H](NC(C)=O)[C@@H](O)CC2)ccc1F,106.7%
19,COc1ccc(F)cc1C(=O)N1C[C@H]2CC[C@@H]1CN(c1ncccn1)C2,11.2%
20,CC(O)CN1CCN(Cc2coc(-c3cccc(Cl)c3)n2)CC1 (stereo unspecified),-12.56%
21,CN(C)CC(c1ccccc1)N(C)C(=O)c1cccc(NCC(=O)O)c1 (stereo unspecified),104.1%
22,CSCC(=O)Nc1nccn1Cc1ccc(Br)cc1,-2.171%

row,SMILES,Percent Effect
1,CN1CCN(S(C)(=O)=O)c2ccc(F)cc21,-0.158%
2,Cc1nnc(CN(C)C2CCN(Cc3nnc(C4CCC4)o3)C2)n1C (stereo unspecified),92.95%
3,O=C(NC1CC1)c1cc(NC(=O)N2CCOCC2)ccc1Cl,-10.77%
4,CC(C)CC(NC(=O)c1cnn(C)c1)C(=O)Nc1cc[nH]n1 (stereo unspecified),-3.159%
5,N#Cc1ccc(CN(CC(N)=O)C2CCCC2)cc1,-1.161%
6,CN(CCS(=O)(=O)c1cc(Cl)ccc1Cl)CC(N)=O,6.108%
7,Cc1ccc(CNC(=O)NC2CCCN(c3ncccn3)C2)cn1 (stereo unspecified),-0.9532%
8,CCc1c(C)nc2n(c1=O)CC(C(=O)Nc1ncccc1C)CS2 (stereo unspecified),124.5%
9,CSCc1noc(CN2CCC3(CC2)CC(=O)N(CC(C)C)C3)n1,6.142%
10,COc1ncccc1NC(=O)NCC1CC1,5.858%
11,O=C(O)C(F)(F)F.O=C(O)C(F)(F)F.O[C@H]1CCN(Cc2ccoc2)[C@H]1Cc1cccnc1,-11.6%
12,Cc1cc(-c2cnc(NC3CC3)nc2-c2ccoc2)on1,98.24%
13,O=C(NCc1nc(C2CCCCC2)no1)C1CC(=O)N(C2CC2)C1 (stereo unspecified),-21.27%
14,O=C1CCC2(CCCN(C(=O)Cc3cccs3)C2)N1 (stereo unspecified),-20.18%
15,COC(=O)C1CCN(C(=O)c2cccc(NS(C)(=O)=O)c2C)CC1,5.787%
16,O=C(c1ccncc1)N1CCc2onc(CN3CCCC3)c2C1,-9.45%
17,COC(=O)[C@H]1CCCCN1C(=O)c1cccc(-n2cccn2)c1,-1.168%
18,CC(CNC(=O)c1ccon1)Oc1cccc(Br)c1 (stereo unspecified),-16.92%
19,CCc1ccc2nc(C)cc(C(=O)N[C@@H]3CCCNC3)c2c1,-27.02%
20,O=C(NC1CCCCC1)c1ccc(Oc2ccc3nncn3n2)cc1,113.3%
21,CN1CCN(C(=O)c2cn(-c3ccc(C(F)(F)F)cn3)nn2)CC1,-7.593%
22,Cc1nc2n(n1)CC(NCC(=O)NCC1(c3ccccc3)CC1)CC2 (stereo unspecified),-4.512%

row,SMILES,Percent Effect
1,COC(=O)CCC(=O)N1CCC2(CN(Cc3cccc(Cl)c3)C2)C1,11.86%
2,CCn1ccnc1CN(C)Cc1nc(Cc2ccccc2Cl)no1,-11.87%
3,CC(=O)Nc1ccc(-n2ccc3nc(N4CCCC4)ncc3c2=O)cc1,4.031%
4,COC[C@@H]1CN(C)C(=O)[C@@H]2CCN(Cc3ccco3)CC[C@H]12,-1.368%
5,COCCN1C[C@H]2CCN(c3ncccn3)CC[C@H]2S1(=O)=O,-6.135%
6,Cn1nccc1-c1ncc(-c2cc(C(=O)O)n(CC3CC3)c2)cn1,118.9%
7,O=C(O)C(F)(F)F.O=C(c1ccc(F)cc1)N1C[C@H]2CCC[C@@]2(COCc2ccncc2)C1,3.034%
8,COc1cc(OC)cc(C(=O)N(C)Cc2nnc3ccccn23)c1,132.8%
9,Cc1occc1C(=O)NCC(=O)N1CCCC(c2ccccc2)CC1 (stereo unspecified),4.823%
10,O=C(N1CCOCC1)[C@@]12CCO[C@@H]1CCN(Cc1cccc(F)c1)C2.O=C(O)C(F)(F)F,102.7%
11,NC(=O)C1CCCN(Cc2c(-c3ccco3)[nH]c3ncccc23)C1 (stereo unspecified),-7.112%
12,O=C(Nc1ccc(F)cc1)N1C[C@H]2C[C@H](C(=O)N3CCOCC3)[C@@H](C1)O2,1.969%
13,c1cc2c(cc1-c1noc3c1CN(C1CCC1)CC3)OCO2,-7.391%
14,O=C(NCCc1ccn(-c2ccccc2)n1)N1CCCC(CO)C1 (stereo unspecified),104.8%
15,CS(=O)(=O)NCc1n[nH]c2c1CCN(C(=O)c1ccsc1)C2,-6.349%
16,O=C(O)C(F)(F)F.O=C([C@H]1C[C@H]2OCC[C@H]2N(Cc2ccoc2)C1)N1CCCO1,7.487%
17,CC(OCC(F)(F)F)C(=O)N1CCN(S(C)(=O)=O)CC1 (stereo unspecified),-14.66%
18,Cn1ccc2cc(CC3COCCN(C(=O)c4ccccn4)C3)ccc21 (stereo unspecified),118.8%
